In PubChem BioAssay AID651616 (The Scripps Research Institute Molecular Screening Center, 2012):
Screen size: about 5,600 compounds; about 4,400 (79%) were called active. Cut-off read from the data, not from the text of the source: active = inhibition above about 27%; inactive = the rest. So high a share suggests a set chosen from earlier hits. A selection follows.

biological target: Fructose-bisphosphate aldolase (Mycobacterium tuberculosis (strain ATCC 25618 / H37Rv)) (UniProt P9WQA3); experiment: M. tuberculosis aldolase blockers, biochemical, fluorescence, strain H37Rv, confirmation (AID 651616);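 note: 0% = vehicle wells and 100% = reference inhibitor wells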; conditions: purified M. tuberculosis FBA, fluorescence read-out, at 1 µM, hits give high values
Sequence (P9WQA3 whole entry, looked up): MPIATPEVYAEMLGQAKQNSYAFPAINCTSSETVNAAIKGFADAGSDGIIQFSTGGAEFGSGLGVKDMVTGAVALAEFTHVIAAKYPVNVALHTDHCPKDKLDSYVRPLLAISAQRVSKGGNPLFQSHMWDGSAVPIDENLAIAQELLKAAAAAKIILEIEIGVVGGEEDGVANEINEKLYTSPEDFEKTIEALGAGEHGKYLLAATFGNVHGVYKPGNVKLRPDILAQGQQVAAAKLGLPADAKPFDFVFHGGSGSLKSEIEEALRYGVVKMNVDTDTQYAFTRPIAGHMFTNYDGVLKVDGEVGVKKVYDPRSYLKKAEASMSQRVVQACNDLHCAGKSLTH

Question: `COc1ccccc1C(=O)Nc1ccc(OCC(=O)N2CCCCC2)cc1` was tested. Which inhibition did it give?
Answer: 183% (active)

Question: Which inhibition does the source give for `CC(Nc1nc(N2CCOCC2)nc2ccccc12)c1ccccc1` (centres undefined) here?
Answer: 56.5% (active)

Question: For `COc1ccc2nc(-c3ccccn3)ccc2c1`, which inhibition is on record?
Answer: 116% (active)

Question: `O=C(NCc1ccccc1)c1onc(CSc2nc3ccccc3[nH]2)c1C(=O)NCc1ccccc1` was tested. Which inhibition did it give?
Answer: 74.2% (active)

Question: For `O=C(CN1C(=O)c2cccc3cccc(c23)C1=O)N1CCCCC1`, which inhibition is on record?
Answer: 70.8% (active)

Question: For `COc1ccc(-c2nc3cc(C)ccn3c2NC2CCCCC2)cc1SC1CCCCC1`, which inhibition is on record?
Answer: 53.2% (active)

Question: For `CCCc1cc(=O)n2[nH]c(C)c(-c3ccc(Cl)cc3)c2n1`, which inhibition is on record?
Answer: 123% (active)

Question: Which inhibition does the source give for `CCCCNc1c(-c2cccc(Sc3ccc(OC)cc3)c2)nc2ccccn12` here?
Answer: 35.1% (active)

Question: `Cc1nc2ccc(NC(=O)N3CCC(c4ccccc4)C3)cc2nc1C` (centres undefined) was tested. Which inhibition did it give?
Answer: 98.1% (active)

Question: With `COc1ccc2oc(=O)c(C(=O)N3CCCC3)cc2c1` as the molecule, how does the inhibition read?
Answer: 113% (active)

Question: With `CC(C)(C)C(=O)Nc1cccc(-c2ccc[nH]2)n1` as the molecule, how does the inhibition read?
Answer: 76.9% (active)

Question: `CCN(C(=O)COC(=O)c1ccc(COc2ccc3c(C)cc(=O)oc3c2)cc1)C1CCS(=O)(=O)C1` (centres undefined) was tested. Which inhibition did it give?
Answer: 4.73% (inactive)

Question: `Cc1cc(OCc2cc(C(=O)O)oc2C)c2c3c(c(=O)oc2c1)CCCC3` was tested. Which inhibition did it give?
Answer: 151% (active)

Question: How did the inhibition turn out when `Oc1ccccc1C1=NN(c2ccccc2)C(c2ccccc2)C1` (centres undefined) was run?
Answer: 107% (active)

Question: With `C[C@H]1CN([C@@H](C)CO)C(=O)c2cc(Br)cnc2O[C@H]1CN(C)S(=O)(=O)c1cccs1` as the molecule, how does the inhibition read?
Answer: 8.79% (inactive)

Question: With `CCCC1OC23CCCCC2C(C#N)(C#N)C1(C#N)C(=N)O3` (centres undefined) as the molecule, how does the inhibition read?
Answer: -0.85% (inactive)

Question: For `Cc1ccn2c(c1)nc(=O)c1cc(S(=O)(=O)N3CCC(C)CC3)ccc12`, which inhibition is on record?
Answer: 5.35% (inactive)

Question: Which inhibition does the source give for `CCOC(=O)N1CCN(C(=O)c2cc3c(ccc4ccccc43)oc2=O)CC1` here?
Answer: 4.05% (inactive)

Question: Which inhibition does the source give for `COc1cccc(NC(=O)CN(C)CC(=O)Nc2ccc3c(c2)CCC3)c1` here?
Answer: 89% (active)

Question: `Cc1ccc(S(=O)(=O)N2CCN(C(=O)CSc3cc(C)ccc3C)CC2)c(C)c1` was tested. Which inhibition did it give?
Answer: 164% (active)

Question: For `COc1ccc(C2CC(c3cccs3)=NN2c2ccccc2)cc1` (centres undefined), which inhibition is on record?
Answer: 38.9% (active)

Question: How did the inhibition turn out when `Cc1cc(C)nc(SCc2cn3c(C)cc(C)nc3n2)n1` was run?
Answer: 102% (active)

Question: `CCCCOc1ccc(-c2nnc(-c3ccco3)o2)cc1` was tested. Which inhibition did it give?
Answer: 174% (active)

Question: `O=C(O)c1cccnc1Sc1ncnc2sc3c(c12)CCC3` was tested. Which inhibition did it give?
Answer: 59.7% (active)

Question: How did the inhibition turn out when `CCC1C(=O)c2ccccc2N(C)C1=O` (centres undefined) was run?
Answer: 7.44% (inactive)

Question: `CC(=O)N1CCN(C(=O)c2cc(-c3ccc(Cl)s3)nc3ccccc23)CC1` was tested. Which inhibition did it give?
Answer: 12.6% (inactive)

Question: `CN(C)CCCn1c(N)c(C#N)c2nc(C#N)c(C#N)nc21` was tested. Which inhibition did it give?
Answer: 85.4% (active)

Question: With `C=CCn1cc(-c2cccc(C(F)(F)F)c2)cc(C#N)c1=O` as the molecule, how does the inhibition read?
Answer: 0.59% (inactive)

Question: `CC[C@@H](C)[C@H](NC(=O)CCc1c(C)c2cc3c4c(oc3c(C)c2oc1=O)CCCC4)C(=O)O` was tested. Which inhibition did it give?
Answer: 88.9% (active)

Question: For `O=C1C(=O)N(c2ccccc2)C(c2ccccc2)C1c1ccccc1` (centres undefined), which inhibition is on record?
Answer: 13.8% (inactive)

Question: How did the inhibition turn out when `CN(C)c1ccc(/C=N/NC(=O)C(O)c2ccc(Br)cc2)cc1` (centres undefined) was run?
Answer: 72.9% (active)

Question: Which inhibition does the source give for `COc1ccc(-c2cc(C(=O)Nc3ccccc3O)c3ccccc3n2)cc1` here?
Answer: 133% (active)

Question: For `CCOC(=O)Cc1c(C)nc2c(C#N)c(C)nn2c1C`, which inhibition is on record?
Answer: 63.7% (active)

Question: For `CCC(=O)Nc1ccc2nn(-c3ccc(F)cc3)nc2c1`, which inhibition is on record?
Answer: 88% (active)

Question: With `COc1ccc2[nH]c3c(=O)n(Cc4ccco4)cnc3c2c1` as the molecule, how does the inhibition read?
Answer: 8.42% (inactive)

Question: Which inhibition does the source give for `CC(C)(C)Nc1c(-c2cccs2)nc2ccccn12` here?
Answer: 146% (active)

Question: How did the inhibition turn out when `Cc1cc(C)c(-c2c(O)c3ccccc3n(C)c2=O)c(C)c1` was run?
Answer: 78.7% (active)

Question: How did the inhibition turn out when `Cc1ccc(-n2c(=O)c(C#N)cc3c(=O)n4ccccc4nc32)cc1C` was run?
Answer: 21.8% (inactive)

Question: `O=C(c1cc(-c2ccco2)nc2ccccc12)N(Cc1nnc(-c2ccc(Cl)cc2)o1)C1CC1` was tested. Which inhibition did it give?
Answer: 120% (active)

Question: With `Cc1cc(C)c2c(NC(=O)C3CC3)nn(C)c2n1` as the molecule, how does the inhibition read?
Answer: 87.2% (active)

Question: For `CC(C)c1nc(N2CCOCC2)c(C#N)c2c1COC(C)(C)C2`, which inhibition is on record?
Answer: 37.2% (active)

Question: Which inhibition does the source give for `COCCN(CCOC)c1nc(N)c2c(N)nc3c(c2c1C#N)CC(=O)N3Cc1ccc(Cl)cc1` here?
Answer: 89.8% (active)

Question: How did the inhibition turn out when `Fc1ccc(N2N=C(c3cccs3)CC2c2ccco2)c(F)c1` (centres undefined) was run?
Answer: 1.22% (inactive)

Question: For `CCCS(=O)(=O)Nc1c(C(=O)O)[nH]c2ccccc12`, which inhibition is on record?
Answer: 54.9% (active)

Question: How did the inhibition turn out when `O=C1OCCN1C(=O)[C@H]1[C@H](c2ccc(F)cc2)C(c2ccccc2)=NN1c1ccc(Br)cc1` was run?
Answer: 65.6% (active)

Question: `COc1ccc(CNC(=O)c2c[nH]c3c(OC)cc(OC)cc3c2=O)cc1` was tested. Which inhibition did it give?
Answer: -2.04% (inactive)

Question: `COCCCNC(=O)/C(C#N)=C/c1c(N2CCCCCC2)nc2ccccn2c1=O` was tested. Which inhibition did it give?
Answer: 60.9% (active)

Question: How did the inhibition turn out when `CCc1c(C)c2ccc(OC3CCCCC3=O)cc2oc1=O` (centres undefined) was run?
Answer: 99.7% (active)

Question: How did the inhibition turn out when `CN(C(=O)c1cc2c(=O)n3ccccc3nc2s1)C1CCCCC1` was run?
Answer: 50.9% (active)
